Screens from PubChem.
DT40 TDP1 CPT = qHTS for Inhibitors of human tyrosyl-DNA phosphodiesterase 1 (TDP1): qHTS in cells in presence of CPT. Potency, µM (doses to about 46.2 µM), for the others: at the highest dose activity change, negative = growth inhibition, usual class: inhibitors. chicken DT40 Tdp1-/-;hTDP1 cells + 20 nM CPT, ATP luminescence, 48 h. AID 686979, 2013. 12% of 420,000 active; further: potency means the concentration at half of the fitted maximal effect; nearly all actives have a fitted effect of over 55% in size
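Chicken DT40 Tdp1-/- cells complemented with human TDP1, 400 cells/well, exposed to compounds plus 20 nM camptothecin for at least 48 h at 37 C; viability read as ATP content by CellTiter-Glo luminescence.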
HT1080 IDH1KD tx = qHTS for induction of synthetic lethality in tumor cells producing 2HG: qHTS for the HT-1080-IDH1KD cell line. HT-1080 IDH1 knockdown viability, ATP luminescence, 48 h. Potency, µM (doses to about 46.1 µM), for inactives: at the highest dose activity, negative = toxicity, hits mostly cytotoxic. 2% of 360,000 active. AID 686971, 2013;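 further: potency means the concentration at half of the fitted maximal effect; 0% = DMSO wells and -100% = cell-free medium wells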
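CellTiter-Glo luminescence after 48 h compound exposure at 37 degrees C of IDH1-knockdown HT-1080 cells in 5% FBS RPMI. %Activity scaled between DMSO wells and cell-free media wells, with curves fitted and assigned curve classes.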
DT40 TDP1 no CPT = qHTS for Inhibitors of human tyrosyl-DNA phosphodiesterase 1 (TDP1): qHTS in cells in absence of CPT; DT40 Tdp1-/- hTDP1 cells, no CPT, ATP luminescence, 48 h; Potency, µM (doses to about 46.2 µM), inactives show at the highest dose activity change, negative = growth inhibition, usual class: inhibitors; 15% of 420,000 active; further: potency means the concentration at half of the fitted maximal effect; nearly all actives have a fitted effect of over 55% in size
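Chicken DT40 Tdp1-/- cells complemented with human TDP1, screened without camptothecin (DMSO vehicle only), 400 cells/well. Compounds pin-transferred, cells incubated at 37 °C for at least 48 hr. Growth read as ATP-dependent luminescence (CellTiter-Glo, 30 min at RT).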
HT1080NT lethal = qHTS for induction of synthetic lethality in tumor cells producing 2HG: qHTS for the HT-1080-NT fibrosarcoma cell line. Potency, µM (highest dose often 46.1 µM), for the others: top-dose activity, negative = less viability, most hits filed as cytotoxic. HT-1080-NT fibrosarcoma viability, CellTiter-Glo ATP luminescence, 48 h. 1.6% of 360,000 active;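 further: NT is the 2HG producing partner of a matched IDH1 knockdown line; potency means the concentration at half of the fitted maximal effect; 0% = DMSO-treated cells and -100% = media-only wells without cells; nearly all actives have a fitted effect of over 55% in size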
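Viability by CellTiter-Glo luminescence after 48 h compound exposure at 37C of HT-1080-NT cells (750/well, RPMI, 5% FBS). % activity scaled between DMSO wells and medium-only wells, then curve-fitted and categorized by curve class.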
uPA generation = qHTS for Inhibitors of Cell Surface uPA Generation; 0.31% of 330,000 active; Potency, µM (top dose mostly 38.3 µM), for the others: at the highest dose activity change, negative = inhibition, usual class: inhibitors; cell surface uPA generation assay, qHTS; active means well fitted inhibition curve with a large enough effect; inconclusive means small, poorly fitted or top-dose-only effect; inactive means no such curve, though single readings can be large or run the other way; tested in mouse RAW 264.7 cells; further: potency means the concentration at half of the fitted maximal effect; nearly all actives have a fitted effect of over 55% in size
IL-1B inflam inh = qHTS for Inhibitors of Inflammasome Signaling: IL-1-beta AlphaLISA Primary Screen; THP-1 LPS/ATP IL-1B secretion, AlphaLISA, 16 h; active compounds read low; activity change, % at 57.5 µM; 4.7% of 360,000 active; in the data active means activity change below about -50%; inconclusive means mostly about -30% to -49%
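THP-1 cells pretreated 1 hr with compounds (up to 57.5 uM final), then stimulated with LPS (250 ng/mL final) plus ATP (1.25 mM final); secreted IL-1B measured by AlphaLISA after 16 hr, decreased signal indicating inhibition.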
* = called active by the depositor; i = inactive; ? = inconclusive; / = no result shown; ! = repeats disagree; [ ] = dose if it differs, or a comment. Shown are actives, neighbours in structure and some others; about 19% of the full set was active somewhere. Unless noted, the call rests on the fitted dose curve; in most records, active means well fitted curve in the direction sought with a large enough effect; inconclusive means small, poorly fitted or top-dose-only effect, or another doubt; inactive means no such curve, though single readings can be large; an effect the other way counts as inactive or inconclusive. Unless noted, on the % scale 0 is the no-effect control and ±100 the full control effect.

SMILES	DT40 TDP1 CPT	HT1080 IDH1KD tx	DT40 TDP1 no CPT	HT1080NT lethal	uPA generation	IL-1B inflam inh
Nn1cnnc1N/N=C/c1cccc(Cl)c1Cl	-12%	18µM*	-25%	?	-14%	14
CCOC(=O)c1c(C)nc(C)c(C(=O)OCC)c1-c1ccccc1	-6%	-13%	2%	5%	/	32
CCOC(=O)C1CCCN(C(=O)c2cc(Nc3ccc(OC)c(OC)c3)nc3ccccc23)C1 (centres undefined)	?	-12%	16µM*	0%	-10%	-93*
Cc1ccc(Cn2c(SCc3ccc(C(=O)N4CCCCC4)cc3)nc3ccncc32)cc1	18µM*	/	8.2µM*	/	/	/
COC(=O)CSc1ncnc2c1cnn2Cc1ccccc1	-1%	-3%	-19%	6%	4%	18
O=C(/C=C/c1ccc(Cl)cc1Cl)Nc1cccc(S(=O)(=O)NC2=NCCC2)c1	16µM*	?	?	-9%	4.5µM*	?
COc1cc(=O)n2c(c1C(=O)NC(C)c1ccco1)CCN(Cc1ccnc3ccccc13)CC2 (centres undefined)	?	/	-11%	/	/	/
O=C(CN1C(=O)COc2ccccc21)N1CCN(C2CCCCC2)CC1	7%	-2%	-30%	8%	-2%	19
Cc1[nH]c2ccccc2c1SCC(=O)N1CCCCCC1	-17%	8%	-1%	9%	-3%	?
Cc1ccc(CCNC(=O)CCn2nc(-c3ccc(C)cc3)ccc2=O)cc1	23µM*	/	?	/	/	/
COC(=O)c1ccccc1NC(=O)CCc1ccccc1	-6%	14%	?	12%	-5%	12
COc1c(Cl)cnn(-c2ccc(C)cc2)c1=O	?	-23%	16µM*	11%	0%	-25
CN(C)Cc1ccccc1-c1cncnc1Nc1ccccc1	?	/	-10%	/	/	/
CCc1ccc(-c2nn(CC(=O)NC3CCCCC3)c3c2cnc2ccc(C)cc23)cc1	-10%	/	-5%	/	/	/
Cc1ccc(NC(=O)c2ccc(OC(F)(F)F)cc2)cc1S(=O)(=O)N(C)C	?	-28%	26µM*	-24%	-3%	5
Cc1ccc(OCC(=O)NCC2(N3CCOCC3)CCCCC2)cc1C	21µM*	/	16µM*	/	/	/
CCOC(=O)N1CCN(C(=O)C[C@@H]2C[C@@]3(C(=O)OCC)CCC=C3N(Cc3ccc4c(c3)OCO4)C2=O)CC1	-28%	?	?	?	/	6
CCc1ccc(Nc2n[n+](-c3ccccc3)c(-c3ccc(N(CC)CC)cc3)s2)cc1	6.5µM*	?	9.2µM*	?	?	-4
COc1ccccc1N(C)S(=O)(=O)c1ccc(Cl)c(C(=O)Nc2ccccc2N2CCOCC2)c1	3.7µM*	-6%	1.5µM*	-7%	2%	29
CCCCNCCOCCOc1ccc(Cl)cc1Br	21µM*	?	33µM*	?	8%	?
Cc1ccc(N(CC(=O)N2CCCCCC2)S(C)(=O)=O)cc1	4%	-3%	7%	3%	/	-7
Cc1ccc(C)c(N2CCN(c3cc(C)nc4c(-c5ccc(Cl)cc5)c(C)nn34)CC2)c1	10%	/	-8%	/	/	/
COc1cc(OC)cc(-c2sc3ccc(OC)cc3c2C#CC2(N)CCCCC2)c1	?	?	15µM*	?	-24%	?
CCc1nc2ccc(C(=O)Nc3ccc(NC(C)=O)cc3)cn2c1N(CCC(C)C)CCN(C)C	6%	-21%	-25%	?	/	-23
O=C1NC(Cc2ccc(O)cc2)c2nc3ccc(Br)cc3c(=O)n2-c2cc3ccccc3cc21 (centres undefined)	12µM*	13µM*	9.2µM*	16µM*	/	-24
SMILES	DT40 TDP1 CPT	HT1080 IDH1KD tx	DT40 TDP1 no CPT	HT1080NT lethal	uPA generation	IL-1B inflam inh
O=C(C[C@@H]1C/C=C\C[C@@H](Cc2ccc(F)cc2)C(=O)OC[C@@H](Cc2ccccc2)NC1=O)N[C@H](CO)Cc1ccccc1	?	5%	-23%	1%	0%	76
COc1ccc(CCNC(=O)Cn2c(=O)nc(-c3ccccc3)c3ccccc32)cc1OC	-10%	/	-25%	/	/	/
CCOC(=O)C1(CCCc2ccccc2)CCN(C(=O)c2ocnc2C)CC1	-30%	-20%	?	-4%	-5%	-20
Cc1ccc2[nH]c(CSc3nnc(COc4ccccc4C)n3C)cc(=O)c2c1	18µM*	/	15µM*	/	/	/
C=CCn1c(N/N=C/c2ccc(O)cc2)nc2ccccc2c1=O	-37%	1%	15µM*	6%	?	17
Cc1nc(/C=C/c2ccccc2)[nH]c(=O)c1-c1ccccc1	10µM*	-24%	?	?	-23%	-1
Cc1cc(C)c2c(=O)n(CC(=O)Nc3cccc(Cl)c3C)sc2n1	5.2µM*	?	3.7µM*	?	3%	3
CC1(C)C(=O)N(c2ccccc2Cl)C(=O)c2ccccc21	-7%	9%	?	15%	-1%	-6
COC(=O)C1=C(C(=O)OC)[C@@H]2N(Cc3ccccc3)c3ccccc3[C@@]23C[C@@H](C(=O)OC)N(C(=O)c2ccc(Br)cc2)C3=N1	?	?	18µM*	-18%	?	8
O=C(Nc1cccc(C(=O)N2CCN(c3ccccc3)CC2)c1)c1ccco1	-23%	19%	-24%	2%	1%	i
COc1cccc(-c2ccc3ncnc(N4CCNCC4)c3c2)c1	?	/	-29%	/	/	/
COc1ccc(C(=O)/C=C/C(=O)N(Cc2ccc3c(c2)OCO3)C(C(=O)NC2CCCCC2)c2ccncc2)c(O)c1 (centres undefined)	?	?	23µM*	-10%	-9%	?
COc1ccccc1NC(=O)CSc1nnnn1-c1ccc(F)cc1	-8%	-2%	-24%	-3%	4%	-17
Cc1cc(NC(=O)c2ccc(-c3ccccc3F)o2)no1	?	16%	18µM*	16%	0%	-7
O=C(CCN1C(=O)/C(=C/c2ccc(Cl)cc2)SC1=S)Nc1cccc(C(=O)O)c1	1%	0%	-12%	-13%	5%	11
